{"source": "the supplement of paper PMC3334620", "note": "Whole data set: some 33,000 sequences, median “E-score (-0.5 to 0.5)” near -0.053, cut for the highest 2% near 0.37. The full list was thinned out, with the highest values kept by preference."}
{"biological_target": "Hap1 (UniProt P0CE41)", "sequence (P0CE41 whole entry, the tested form may be a part)": "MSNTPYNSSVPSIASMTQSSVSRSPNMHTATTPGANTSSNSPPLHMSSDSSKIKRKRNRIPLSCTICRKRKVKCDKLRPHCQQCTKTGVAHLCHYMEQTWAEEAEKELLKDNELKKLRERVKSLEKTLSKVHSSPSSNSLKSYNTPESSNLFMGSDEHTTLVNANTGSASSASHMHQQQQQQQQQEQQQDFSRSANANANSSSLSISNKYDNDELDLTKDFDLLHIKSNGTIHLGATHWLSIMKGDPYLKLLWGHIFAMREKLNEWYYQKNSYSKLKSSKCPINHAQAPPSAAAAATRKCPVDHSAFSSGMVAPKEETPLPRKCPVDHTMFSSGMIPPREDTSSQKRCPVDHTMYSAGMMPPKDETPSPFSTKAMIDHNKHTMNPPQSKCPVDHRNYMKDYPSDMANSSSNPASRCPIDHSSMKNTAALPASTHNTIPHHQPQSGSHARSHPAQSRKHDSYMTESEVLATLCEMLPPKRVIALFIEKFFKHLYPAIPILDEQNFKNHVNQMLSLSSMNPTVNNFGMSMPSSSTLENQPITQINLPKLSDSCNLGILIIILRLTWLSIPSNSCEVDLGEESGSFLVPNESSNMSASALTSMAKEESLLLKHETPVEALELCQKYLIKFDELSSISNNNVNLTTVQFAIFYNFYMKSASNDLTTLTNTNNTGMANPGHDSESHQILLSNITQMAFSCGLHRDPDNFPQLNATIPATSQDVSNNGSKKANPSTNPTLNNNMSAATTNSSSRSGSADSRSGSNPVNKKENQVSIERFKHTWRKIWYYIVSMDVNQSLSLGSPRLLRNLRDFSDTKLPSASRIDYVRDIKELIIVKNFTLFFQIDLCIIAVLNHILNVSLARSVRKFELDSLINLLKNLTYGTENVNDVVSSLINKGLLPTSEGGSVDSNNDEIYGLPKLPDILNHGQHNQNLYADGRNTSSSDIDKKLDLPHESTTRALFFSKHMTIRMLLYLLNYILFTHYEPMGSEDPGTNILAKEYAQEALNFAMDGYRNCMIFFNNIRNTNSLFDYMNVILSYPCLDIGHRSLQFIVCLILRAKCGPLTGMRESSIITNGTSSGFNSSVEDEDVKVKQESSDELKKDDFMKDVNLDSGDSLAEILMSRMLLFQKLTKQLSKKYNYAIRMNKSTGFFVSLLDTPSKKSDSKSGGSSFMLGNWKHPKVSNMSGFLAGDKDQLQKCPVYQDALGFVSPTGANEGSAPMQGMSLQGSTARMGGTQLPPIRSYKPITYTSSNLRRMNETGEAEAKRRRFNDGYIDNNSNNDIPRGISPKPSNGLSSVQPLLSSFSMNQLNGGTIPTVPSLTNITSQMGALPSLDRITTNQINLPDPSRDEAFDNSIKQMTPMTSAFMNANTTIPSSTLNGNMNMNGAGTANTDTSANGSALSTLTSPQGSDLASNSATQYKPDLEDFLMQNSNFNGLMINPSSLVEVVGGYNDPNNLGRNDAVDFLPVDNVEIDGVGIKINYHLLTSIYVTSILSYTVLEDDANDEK", "test": "PBM E-score (8-mer binding enrichment) (E-score (-0.5 to 0.5)); higher = stronger / more preferred TF binding", "conditions": "protein concentration: 200 nM; construct: GST-DNA-binding domain", "description": "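Universal 'all 10-mer' protein binding microarrays (Agilent AMADID 015681) probed with GST-tagged S. cerevisiae TFs (full-length or DBD) made by in vitro transcription/translation (PURExpress), about 100-200 nM. Bound TF was detected with fluorescent anti-GST. Each ungapped 8-mer (which stands for itself and its reverse complement) is scored by the PBM enrichment score (E-score), a modified Wilcoxon-Mann-Whitney statistic from -0.5 to +0.5, computed with the Universal PBM Analysis Suite. Scale: above 0.35 generally sequence-specific binding.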"}
{"sequence": "AGGGGTTA", "PBM E-score": -0.0702}
{"sequence": "AAGCAATA", "PBM E-score": -0.0998}
{"sequence": "GTACCTCA", "PBM E-score": -0.238}
{"sequence": "AGCGCCAT", "PBM E-score": -0.113}
{"sequence": "CCTCCGAG", "PBM E-score": 0.335}
{"sequence": "AAGGGTCA", "PBM E-score": -0.124}
{"sequence": "ACCGGCCC", "PBM E-score": 0.329}
{"sequence": "CCTTGAAC", "PBM E-score": -0.1}
{"sequence": "CGCGGAGA", "PBM E-score": 0.397}
{"sequence": "ACCGGAGC", "PBM E-score": 0.409}
{"sequence": "ACGGCGGA", "PBM E-score": 0.273}
{"sequence": "GGTCCGCA", "PBM E-score": 0.3}
{"sequence": "ACGATATA", "PBM E-score": -0.0495}
{"sequence": "CTCAGTTC", "PBM E-score": -0.241}
{"sequence": "AGAGCGGA", "PBM E-score": 0.13}
{"sequence": "AGGAGGTA", "PBM E-score": -0.044}
{"sequence": "AACCCCGG", "PBM E-score": 0.456}
{"sequence": "CGGTCATC", "PBM E-score": 0.192}
{"sequence": "GCTCGGAA", "PBM E-score": 0.335}
{"sequence": "GTCCACAC", "PBM E-score": 0.0984}
{"sequence": "CCGGGGCA", "PBM E-score": 0.312}
{"sequence": "ATCCCCTG", "PBM E-score": -0.324}
{"sequence": "ACGGATGA", "PBM E-score": 0.228}
{"sequence": "GATCCGGC", "PBM E-score": 0.375}
{"sequence": "CCCGAGGA", "PBM E-score": 0.192}
{"sequence": "ATACCCGG", "PBM E-score": 0.38}
{"sequence": "TCCGGAGA", "PBM E-score": 0.442}
{"sequence": "GCCCGAGA", "PBM E-score": 0.391}
{"sequence": "ATCCGGCG", "PBM E-score": 0.355}
{"sequence": "ACCGGTAA", "PBM E-score": 0.406}
{"sequence": "GGTAGAAC", "PBM E-score": -0.243}
{"sequence": "CGAAAAAC", "PBM E-score": 0.169}
{"sequence": "AACAGGCT", "PBM E-score": -0.152}
{"sequence": "AACCGGCG", "PBM E-score": 0.382}
{"sequence": "ATCGGGTA", "PBM E-score": 0.283}
{"sequence": "GATCGGGA", "PBM E-score": 0.136}
{"sequence": "AGACACTC", "PBM E-score": -0.185}
{"sequence": "GGGTAATA", "PBM E-score": -0.00588}
{"sequence": "CGGTCCGA", "PBM E-score": 0.435}
{"sequence": "CGTGGTCC", "PBM E-score": -0.0363}
{"sequence": "GACACAAA", "PBM E-score": 0.132}
{"sequence": "GCCCGAAC", "PBM E-score": 0.298}
{"sequence": "AATTTCCC", "PBM E-score": 0.06}
{"sequence": "CCGAAAAC", "PBM E-score": 0.379}
{"sequence": "GACGGAGA", "PBM E-score": 0.318}
{"sequence": "AAAGCCTG", "PBM E-score": -0.184}
{"sequence": "CTAACTCA", "PBM E-score": -0.177}
{"sequence": "CAGGGGAG", "PBM E-score": -0.137}
{"sequence": "AGATAGCC", "PBM E-score": 0.0418}
{"sequence": "CTCCTCAC", "PBM E-score": -0.186}
{"sequence": "CAACGCCG", "PBM E-score": 0.264}
{"sequence": "ACCGGTCG", "PBM E-score": 0.289}
{"sequence": "GTCCGGCA", "PBM E-score": 0.35}
{"sequence": "AGCCGGGA", "PBM E-score": 0.231}
{"sequence": "ATGGCAGA", "PBM E-score": 0.089}
{"sequence": "CCCCGAAC", "PBM E-score": 0.291}
{"sequence": "ACGGTATC", "PBM E-score": 0.113}
{"sequence": "AGTCCTAA", "PBM E-score": -0.207}
{"sequence": "AGCGGAAA", "PBM E-score": 0.318}
{"sequence": "ACCTCGGG", "PBM E-score": 0.26}
{"sequence": "ACGATAGC", "PBM E-score": 0.0603}
{"sequence": "CTTGTCTC", "PBM E-score": -0.073}
{"sequence": "ATGTCCTG", "PBM E-score": 0.00518}
{"sequence": "AGGCCGTA", "PBM E-score": 0.0497}
{"sequence": "GTCCTTCA", "PBM E-score": -0.162}
{"sequence": "AGGCGGAC", "PBM E-score": 0.288}
{"sequence": "AATAGCAT", "PBM E-score": -0.0964}
{"sequence": "GGGGGTTA", "PBM E-score": -0.181}
{"sequence": "CCCGATAC", "PBM E-score": 0.432}
{"sequence": "CGATTCAA", "PBM E-score": -0.0364}
{"sequence": "CTCTCGGA", "PBM E-score": 0.4}
{"sequence": "TAACGGAA", "PBM E-score": 0.375}
{"sequence": "CGACCAGA", "PBM E-score": 0.0439}
{"sequence": "GAGAATGA", "PBM E-score": -0.137}
{"sequence": "CCACTGCG", "PBM E-score": -0.0793}
{"sequence": "AGTTATCA", "PBM E-score": -0.0683}
{"sequence": "GACGGAAA", "PBM E-score": 0.314}
{"sequence": "AAATGAAT", "PBM E-score": -0.213}
{"sequence": "ACCCGCTA", "PBM E-score": 0.209}
{"sequence": "AGACCGAA", "PBM E-score": 0.281}
{"sequence": "GCTACGCC", "PBM E-score": -0.0393}
{"sequence": "CCTATGCG", "PBM E-score": 0.00275}
{"sequence": "AGCAATAC", "PBM E-score": -0.0164}
{"sequence": "GCGGATTA", "PBM E-score": 0.189}
{"sequence": "ACCCGCCA", "PBM E-score": -0.0193}
{"sequence": "AATCCAGT", "PBM E-score": 0.219}
{"sequence": "CCCCGGGG", "PBM E-score": 0.388}
{"sequence": "CGATCGGC", "PBM E-score": 0.312}
{"sequence": "AAGCTCGG", "PBM E-score": 0.36}
{"sequence": "TATCGGGA", "PBM E-score": 0.393}
{"sequence": "CGGCATTA", "PBM E-score": 0.459}
{"sequence": "ACATTGAC", "PBM E-score": -0.114}
{"sequence": "CCGGAGCA", "PBM E-score": 0.418}
{"sequence": "ATCCGCCA", "PBM E-score": 0.181}
{"sequence": "ACGAGAGC", "PBM E-score": -0.0925}
{"sequence": "CAGCCGGA", "PBM E-score": 0.33}
{"sequence": "ACCGAGCT", "PBM E-score": 0.294}
{"sequence": "CCTCAAGG", "PBM E-score": -0.168}
{"sequence": "ATTTCACA", "PBM E-score": -0.131}
{"sequence": "CCGGTGGA", "PBM E-score": 0.39}
{"sequence": "GCGTCTAA", "PBM E-score": -0.0983}
{"sequence": "ATGTCCGC", "PBM E-score": 0.374}
{"sequence": "TGAAGGCA", "PBM E-score": -0.35}
{"sequence": "TACCTCCA", "PBM E-score": -0.176}
{"sequence": "TCACCGGA", "PBM E-score": 0.373}
{"sequence": "CCCGATTA", "PBM E-score": 0.197}
{"sequence": "CCAGACGA", "PBM E-score": -0.0873}
{"sequence": "AATCCTAT", "PBM E-score": 0.204}
{"sequence": "AGCGGAAC", "PBM E-score": 0.243}
{"sequence": "TCTCCAAA", "PBM E-score": -0.138}
{"sequence": "CCTATAGA", "PBM E-score": -0.198}
{"sequence": "AACTCCAT", "PBM E-score": 0.139}
{"sequence": "ACCAGACC", "PBM E-score": 0.0586}
{"sequence": "ATCGGATG", "PBM E-score": 0.346}
{"sequence": "CTACTAAC", "PBM E-score": -0.214}
{"sequence": "ATCGCCGA", "PBM E-score": 0.445}
{"sequence": "CCGGTAAG", "PBM E-score": 0.391}
{"sequence": "GGAATCAC", "PBM E-score": 0.196}
{"sequence": "GCGTCGGA", "PBM E-score": 0.375}
{"sequence": "CGGAGAAG", "PBM E-score": 0.378}
{"sequence": "AGTGCACT", "PBM E-score": -0.0451}
{"sequence": "AGGCTCAT", "PBM E-score": -0.159}
{"sequence": "AAGAAAGC", "PBM E-score": -0.113}
{"sequence": "AGGAGTTA", "PBM E-score": 0.292}
{"sequence": "TACGCCGA", "PBM E-score": 0.301}
{"sequence": "CGGTTTTA", "PBM E-score": 0.433}
{"sequence": "ATCCCCCC", "PBM E-score": -0.00218}
{"sequence": "ACCGAACA", "PBM E-score": 0.265}
{"sequence": "AGCGGACT", "PBM E-score": 0.287}
{"sequence": "GTTCGGAA", "PBM E-score": 0.312}
{"sequence": "CATCCTCA", "PBM E-score": -0.154}
{"sequence": "CCGAAACG", "PBM E-score": 0.377}
{"sequence": "AAGCCTCA", "PBM E-score": -0.136}
{"sequence": "CCGCAACG", "PBM E-score": 0.216}
{"sequence": "GGGTCATA", "PBM E-score": -0.00686}
{"sequence": "CGGAATTA", "PBM E-score": 0.481}
{"sequence": "CAGACCGA", "PBM E-score": 0.278}
{"sequence": "GCCTTAAC", "PBM E-score": -0.0709}
{"sequence": "TTCGCGAA", "PBM E-score": 0.138}
{"sequence": "CGCCGAAC", "PBM E-score": 0.344}
{"sequence": "CGTTTTAA", "PBM E-score": -0.0609}
{"sequence": "ATTCGGCC", "PBM E-score": 0.375}
{"sequence": "CTCCTAAC", "PBM E-score": -0.191}
{"sequence": "ACCAGTGA", "PBM E-score": -0.18}
{"sequence": "ACGGACAC", "PBM E-score": 0.278}
{"sequence": "GCCGCACA", "PBM E-score": -0.0419}
{"sequence": "ATCCCCCG", "PBM E-score": 0.366}
{"sequence": "AGTCCGTC", "PBM E-score": 0.325}
{"sequence": "CATCGGAA", "PBM E-score": 0.297}
{"sequence": "CTCAGCTA", "PBM E-score": -0.214}
{"sequence": "AAGTTTAT", "PBM E-score": 0.145}
{"sequence": "ATAGCCGG", "PBM E-score": 0.397}
{"sequence": "CGGCGCTC", "PBM E-score": 0.23}
{"sequence": "TATGTACA", "PBM E-score": -0.124}
{"sequence": "GGGGGGTA", "PBM E-score": 0.047}
{"sequence": "ATCGGATA", "PBM E-score": 0.404}
{"sequence": "AAATCCTT", "PBM E-score": 0.0613}
{"sequence": "ATGATTCC", "PBM E-score": 0.0894}
{"sequence": "GATCGGAA", "PBM E-score": 0.325}
{"sequence": "AAACGGGA", "PBM E-score": 0.217}
{"sequence": "GCAGCGGC", "PBM E-score": -0.00312}
{"sequence": "CCCGGGGA", "PBM E-score": 0.359}
{"sequence": "AACAAAGC", "PBM E-score": -0.0164}
{"sequence": "CGGAGCAA", "PBM E-score": 0.394}
{"sequence": "CCGTCAAA", "PBM E-score": 0.114}
{"sequence": "CTATCGCC", "PBM E-score": 0.102}
{"sequence": "CGAGATAC", "PBM E-score": 0.188}
{"sequence": "CCCTCCAC", "PBM E-score": -0.233}
{"sequence": "AGTATGTA", "PBM E-score": -0.162}
{"sequence": "AACGGACC", "PBM E-score": 0.327}
{"sequence": "ACCGATAG", "PBM E-score": 0.373}
{"sequence": "CTCCCCGC", "PBM E-score": 0.204}
